The text below walks through data of PubChem BioAssay (EPA / NIEHS).

Broadly, the AC50 is the concentration at which the activity in the assay is half-maximal.

Each structure is given as a SMILES string. Several values for one entry are separate records, joined by “and”; a condition that tells them apart may be missing. Identical values can stand only once. Records with an inconclusive call do not appear. Some structures have more than one record in an assay (separate samples or runs), and their calls can disagree. Activity calls are given as the source filed them. How the source made its calls, unless noted: active means hit-call score of the fitted dose curve at least 0.9, where 1 is the maximum; inactive means score below 0.9.

The nature of assay [1]: ATG_TCF_b_cat_CIS: Attagene CIS-FACTORIAL HepG2 Assay for human T-Cell-Factor with beta-catenin (TCF/b-cat) (AID 2282965). Particulars: HepG2 TCF/beta-catenin cis-reporter transcription, actives raise or lower the signal. The gist of the method:
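Cells of the HepG2 line carry transiently transfected reporter units whose promoters respond to endogenous factors. Twenty-four hours post-dosing, reporter mRNA induction is measured by fluorescent RT-PCR and capillary electrophoresis, with DMSO as baseline.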

Assay [2] can be described thus: ATG_TAL_CIS: Attagene CIS-FACTORIAL HepG2 Assay for human TAL Basal Promoter (AID 2282966).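 Further: background control endpoint measuring basal TAL promoter reporter mRNA not a specific factor.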 Particulars: HepG2 Attagene cis-factorial TAL promoter reporter; actives raise or lower the signal. The method in brief:
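Steps: transfect HepG2 with multiple reporter transcription units; dose 24 h; isolate RNA, reverse-transcribe, PCR-amplify, label with 6-FAM, digest with HpaI; resolve by capillary electrophoresis. Bidirectional fitting against DMSO baseline.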

The nature of assay [3]: ATG_TGFb_CIS: Attagene CIS-FACTORIAL HepG2 Assay for human Transforming Growth Factor (TGF) (AID 2282967). Particulars: HepG2 Attagene CIS TGFb reporter, mRNA transcription; actives raise or lower the signal. The method in brief:
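Multiplexed cis-reporter HepG2 system, 24 h treatment; mRNA induction read by fluorescence after RT-PCR and CE; DMSO negative control, bidirectional curve fitting.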

Assay [4] in a line: ATG_VDRE_CIS: Attagene CIS-FACTORIAL HepG2 Assay for human Vitamin D Receptor Element (VDRE) (AID 2282968). Particulars: HepG2 VDRE cis-reporter transcription, actives raise or lower the signal. The gist of the method: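 Cell-based multiplexed reporter format in human liver HepG2 cells, 24 h post-dose. Fluorescence from capillary electrophoresis of reporter cDNA gives the signal, with DMSO as negative control and baseline.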

Assay [5] addresses Nuclear receptor subfamily 1 group I member 3 (Homo sapiens) (UniProt Q14994). Briefly: ATG_CAR_TRANS: Attagene TRANS-FACTORIAL HepG2 Assay for human Constitutive Androstane Receptor (CAR) (AID 2282969; active means hit-call score of the fitted dose curve at least 0.9, where 1 is the maximum;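 further: activators raise reporter mRNA above DMSO so AC50 marks induction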). The settings on record: HepG2 Attagene TRANS-FACTORIAL CAR reporter. The method in brief: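 HepG2 cells transiently transfected with GAL4-UAS reporter units; TRANS format reads activity of exogenous chimeric NR-Gal4 protein. After 24 h dosing, reporter mRNA quantified by RT-PCR, 6-FAM labelling and capillary electrophoresis; gain of signal fitted against DMSO.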

Assay [6] concerns the target Estrogen receptor (Homo sapiens) (UniProt P03372). The experiment in a line: ATG_ERa_TRANS: Attagene TRANS-FACTORIAL HepG2 Assay for human Estrogen Receptor alpha (ERa) (AID 2282970; active means hit-call score of the fitted dose curve at least 0.9, where 1 is the maximum). The settings on record: HepG2 Attagene TRANS ERa GAL4 reporter, mRNA. The gist of the method:
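Multiplexed cell-based reporter format in HepG2: chimeric ERa-Gal4 protein drives GAL4-UAS reporter transcription. Fluorescent reporter mRNA quantified by capillary electrophoresis 24 hours after dosing; endpoint fitted as signal gain against DMSO.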

In assay [7] the target is Steroid hormone receptor ERR1 (Homo sapiens) (UniProt P11474). The experiment in a line: ATG_ERRa_TRANS: Attagene TRANS-FACTORIAL HepG2 Assay for human Estrogen-Related Receptor alpha (ERRa) (AID 2282971; active means hit-call score of the fitted dose curve at least 0.9, where 1 is the maximum). The settings on record: HepG2 Attagene TRANS reporter, ERRa transactivation. The method in brief:
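Signal gain relative to DMSO for an ERRa-Gal4 chimeric receptor, read as reporter mRNA by RT-PCR/capillary electrophoresis. Human HepG2 liver cells, transient multiplex reporter transfection, 24 h chemical exposure.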

In assay [8] the target is X-box-binding protein 1 (Homo sapiens) (UniProt P17861). Briefly: ATG_Xbp1_CIS: Attagene CIS-FACTORIAL HepG2 Assay for human X-box Binding Protein 1 (XBP1) (AID 2282972). The settings on record: HepG2 XBP1 cis-element reporter, Attagene multiplex; actives raise or lower the signal. The gist of the method:
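After a 24-hour chemical exposure of HepG2 cells carrying cis-regulated reporters, reporter mRNA levels are assessed. Quantification uses RT-PCR, 6-FAM labelling and capillary electrophoresis. Gain- or loss-of-signal is fitted against DMSO.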

A short description of assay [9]: ATG_M_19_TRANS: Attagene TRANS-FACTORIAL HepG2 Assay for M19 Transcription Factor (Internal Marker) (AID 2282974; active means hit-call score of the fitted dose curve at least 0.9, where 1 is the maximum). The settings on record: HepG2 Attagene TRANS-FACTORIAL M19 internal marker reporter. The gist of the method: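 Cells: human HepG2, transiently transfected with multiplexed reporter transcription units. Exposure: 24 h. Detection: RT-PCR of reporter mRNA with capillary electrophoresis. Analysis: gain-of-signal vs DMSO.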

Assay [10] is described as follows: ATG_GAL4_TRANS: Attagene TRANS-FACTORIAL HepG2 Assay for GAL4 (Internal Marker) (AID 2282976; active means hit-call score of the fitted dose curve at least 0.9, where 1 is the maximum). Particulars: HepG2 Attagene TRANS GAL4 internal marker reporter. The method in brief:
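Liver HepG2 line bearing multiplexed GAL4-UAS reporter constructs; 24 h chemical treatment. Transcripts were quantified as fluorescent fragments on capillary electrophoresis after RT-PCR and HpaI cut, with activity fitted upward from DMSO.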

Chain of Estrogen receptor (Homo sapiens) (P03372 whole entry, looked up, the tested form may be a part): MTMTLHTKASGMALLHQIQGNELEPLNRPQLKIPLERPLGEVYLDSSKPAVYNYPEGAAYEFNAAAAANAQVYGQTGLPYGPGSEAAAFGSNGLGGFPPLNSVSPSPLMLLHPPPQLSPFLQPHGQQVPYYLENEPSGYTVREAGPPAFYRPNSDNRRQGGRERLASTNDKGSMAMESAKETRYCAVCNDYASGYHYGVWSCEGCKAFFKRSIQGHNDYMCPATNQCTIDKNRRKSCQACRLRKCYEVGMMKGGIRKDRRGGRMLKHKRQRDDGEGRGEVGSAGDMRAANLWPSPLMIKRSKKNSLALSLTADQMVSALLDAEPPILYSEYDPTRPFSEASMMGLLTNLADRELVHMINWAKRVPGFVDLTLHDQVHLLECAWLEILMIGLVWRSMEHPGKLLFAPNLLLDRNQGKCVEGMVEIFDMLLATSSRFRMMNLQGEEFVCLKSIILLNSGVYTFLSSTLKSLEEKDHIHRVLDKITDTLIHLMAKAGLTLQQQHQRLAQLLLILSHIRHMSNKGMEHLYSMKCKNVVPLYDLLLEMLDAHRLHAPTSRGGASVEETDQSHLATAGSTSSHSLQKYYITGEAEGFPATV
Chain of Steroid hormone receptor ERR1 (Homo sapiens) (P11474 whole entry, looked up, the tested form may be a part): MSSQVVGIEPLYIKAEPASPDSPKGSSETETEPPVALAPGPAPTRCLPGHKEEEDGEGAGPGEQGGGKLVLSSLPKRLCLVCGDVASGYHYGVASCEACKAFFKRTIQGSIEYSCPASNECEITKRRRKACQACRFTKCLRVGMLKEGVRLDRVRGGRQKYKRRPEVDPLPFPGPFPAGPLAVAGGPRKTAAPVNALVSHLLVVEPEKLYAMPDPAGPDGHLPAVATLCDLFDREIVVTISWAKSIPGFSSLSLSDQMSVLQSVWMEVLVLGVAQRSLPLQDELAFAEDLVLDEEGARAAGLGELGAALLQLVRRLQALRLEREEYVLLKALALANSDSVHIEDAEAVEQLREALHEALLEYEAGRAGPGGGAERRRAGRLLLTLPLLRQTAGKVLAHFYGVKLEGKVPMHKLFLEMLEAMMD
Chain of Nuclear receptor subfamily 1 group I member 3 (Homo sapiens) (Q14994 whole entry, looked up, the tested form may be a part): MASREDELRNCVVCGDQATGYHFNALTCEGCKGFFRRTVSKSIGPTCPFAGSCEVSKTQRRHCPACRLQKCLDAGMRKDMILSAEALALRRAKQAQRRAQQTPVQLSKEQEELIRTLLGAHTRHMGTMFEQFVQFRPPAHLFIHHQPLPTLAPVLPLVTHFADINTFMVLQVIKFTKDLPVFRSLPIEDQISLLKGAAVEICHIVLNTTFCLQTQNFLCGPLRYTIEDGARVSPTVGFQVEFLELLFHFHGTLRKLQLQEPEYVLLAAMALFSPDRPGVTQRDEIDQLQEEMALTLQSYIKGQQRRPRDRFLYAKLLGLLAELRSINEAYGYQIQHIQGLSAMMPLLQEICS
Chain of X-box-binding protein 1 (Homo sapiens) (P17861 whole entry, looked up): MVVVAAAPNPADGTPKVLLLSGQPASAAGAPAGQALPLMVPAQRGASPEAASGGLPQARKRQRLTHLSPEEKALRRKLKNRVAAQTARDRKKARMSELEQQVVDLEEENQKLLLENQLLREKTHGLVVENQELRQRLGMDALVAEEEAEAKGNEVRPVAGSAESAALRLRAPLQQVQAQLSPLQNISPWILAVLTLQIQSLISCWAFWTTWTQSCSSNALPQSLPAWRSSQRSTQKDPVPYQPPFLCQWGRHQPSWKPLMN

With `COC(=O)c1cccc(C)c1S(=O)(=O)NC(=O)Nc1nc(OCC(F)(F)F)nc(N(C)C)n1`, the outcome in [1], in assay [2], in [3], in [4], in assay [5] and in [6] was inactive. For the same compound, the outcome in assay [7], in assay [8] and in [9] was inactive.
Turning to `COc1c(Cl)ccc(Cl)c1C(=O)O`, the compound was classed as inactive in [1], in assay [2], in assay [3], in assay [4], in [5] and in assay [6]. Besides, the compound was classed as inactive in [8] and in assay [9].
For the compound `O=C(O)C1(C(=O)Nc2ccc(Cl)cc2Cl)CC1`, the outcome in assay [1], in [2], in [3], in assay [4], in [5] and in assay [6] was inactive. Also, the outcome in [8] and in assay [9] was inactive.
On to `O=C(c1ccccc1)C1CCCCC1`, for which the result in [1], in assay [2], in [3], in assay [4], in [5] and in assay [7] was inactive. The outcome in assay [8], in [9] and in [10] was inactive. Moreover, the AC50 in assay [4] is 42.8 µM (active); in [6], 25.3 µM (active) [middle of 4 runs].
For the compound `CCCN(CCC)c1c([N+](=O)[O-])cc(C(F)(F)F)c(N)c1[N+](=O)[O-]`, the result in assay [1], in assay [2], in [3], in assay [5], in assay [7] and in assay [8] was inactive. Also, the AC50 in assay [4] is 3.57 µM (active); in [6], 5.67 µM (active).
Take `CCCN(CCC)C(=O)SCC`: the call in assay [1], in [2], in [3], in assay [4], in assay [5] and in assay [6] was inactive. Also, the result in [8] and in [9] was inactive.
`COC(=O)c1ccccc1S(=O)(=O)NC(=O)Nc1nc(OC(F)F)cc(OC(F)F)n1`: the call in assay [1], in [2], in assay [3], in assay [4], in [5] and in [6] was inactive. The compound was called inactive in assay [8] and in assay [9].
With `CCCCOC(=O)C(C)Oc1ccc(Oc2ccc(C(F)(F)F)cn2)cc1` (stereo not drawn), the outcome in assay [1], in [2], in assay [3], in assay [4], in assay [5] and in assay [6] was inactive. Moreover, the compound was called inactive in assay [8] and in assay [9].
With `C#C[C@]1(O)CC[C@H]2[C@@H]3CCC4=CC(=O)CC[C@@H]4[C@H]3CC[C@@]21CC`, the result in [1], in assay [2], in assay [3], in assay [4], in assay [8] and in assay [9] was inactive. In addition, in [10], the compound was called inactive. Besides, the AC50 in [4] was 27.6 µM (active).
Consider `CCSC(=O)N(CC(C)C)CC(C)C`, for which the call in assay [1], in [2], in [3], in assay [4], in assay [5] and in assay [6] was inactive. For the same compound, in assay [8], the compound was called inactive.
`N[C@@H](Cc1cc(I)c(Oc2ccc(O)c(I)c2)c(I)c1)C(=O)O`: the AC50 in assay [1] was 41.6 µM (active) and 24.3 µM (active). Further, the compound was classed as inactive in [1], in assay [2], in assay [3], in assay [4], in assay [5] and in assay [8]. Also, the outcome in assay [9] and in [10] was inactive.
For `OB(O)O`, the outcome in assay [1], in assay [2], in assay [3], in assay [4], in assay [5] and in [6] was inactive. The compound was classed as inactive in assay [7], in assay [8] and in assay [9].
Take `CCCOC(=O)c1ccc(C(=O)OCCC)nc1`: the call in assay [1], in assay [2], in assay [3], in [4], in assay [5] and in [6] was inactive. In addition, the compound was called inactive in [8].
As to `C[C@]12CC[C@@H]3c4ccc(O)cc4C[C@@H](CCCCCCCCCS(=O)CCCC(F)(F)C(F)(F)F)[C@H]3[C@@H]1CC[C@@H]2O` (stereo partly drawn), the outcome in assay [1], in assay [2], in assay [3], in assay [4], in assay [6] and in assay [7] was inactive. Further, the compound was classed as inactive in [8], in [9] and in assay [10]. Moreover, in [4], the AC50 was 1 µM (active) and 1.5 µM (active).
